The record followed here is PubChem BioAssay AID504861 (Broad Institute, 2011).

Among all 1,200 compounds or so, about 290 (24%) were called active. Inconclusive results (about 3%) are left out.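 The calls were made as follows: active = compounds lowering cell viability signal with fitted half-maximal concentration at most ten times their highest tested concentration; inconclusive = flat fit with 30 to 70% signal loss, or poor fit; inactive = the rest.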 These entries were drawn from the full list. Entries with a potency or affinity are not part of this list.

A short description of the assay: cytotoxicity in HEK293T cells – cell-based, CellTiter-Glo luminescence, cherry-picks, cytotoxicity control for LMP1 NF-kB inhibitor project, dose response (AID 504861). Conditions: HEK293T viability, CellTiter-Glo ATP luminescence, 48 h; series mostly up to 26 µM. (In ATP-based viability assays light output follows the ATP content of the culture.)
Regarding `O=C(Cn1nc(C(F)(F)F)c2c1CCC2)NC1CCCCC1`, the call was inactive.

`O=[N+]([O-])c1cc(/C=N\O)ccc1Oc1ccc(F)cc1`: the molecule was classed as inactive. Regarding `COc1cc2cc(C(=O)Nc3ccc4c(c3)OCCO4)[nH]c2cc1OC`, the molecule was called inactive. As for `O=C(NNC(=S)Nc1ccc(Cl)c(Cl)c1)c1ccccn1`, the entry is “inactive”.

For `CC(=O)Nc1ccc(NC(=O)C(c2ccccc2)c2ccccc2)cc1`, the molecule was classed as inactive. As for `COCCCn1cnnc1SCC(=O)Nc1ccc(S(=O)(=O)N2CCCC2)cc1`, the entry is “inactive”; as for `CC1CCN(C(=O)/C(=C\c2cccs2)NC(=O)c2ccccc2)CC1`, “inactive”. Consider `COc1ccc(C=C2OC(=O)C(C(C)=O)=C2O)cc1`, for which the outcome was inactive.

For `Cc1cc(C(=O)CN2C(=O)c3ccccc3C2=O)c(C)n1Cc1cccs1`, the molecule was classed as inactive. As for `Cc1cccc(C)c1NC(=O)CN(C)CC(=O)Nc1ccccc1Oc1ccccc1`, the entry is “inactive”.

With `COCCn1c(SCC(=O)NCc2ccco2)nnc1-c1c[nH]c2ccccc12`, the call was inactive.

With `c1ccc(OCCSc2nnc3sc4ccccc4n23)cc1`, the result was inactive. With `CC(C)Oc1ccc(C2CC(=O)NC2=O)cc1` (stereo not drawn) the entry was “inactive”.

Consider `COCC(=O)N(C)c1nnc(-c2ccccn2)s1`, for which the result was inactive. As for `CCOC(=O)c1c2c(n(C)c1C)C(=O)C(=O)c1ccc(Br)cc1-2`, the entry is “inactive”. As for `CCOC(=O)N1CCC(n2c(=S)[nH]c3ccccc3c2=O)CC1`, the entry is “inactive”; as for `N#CC(C#N)c1ccnc2ccccc12`, “inactive”; as for `O=C(O)/C=C/c1ccc(Cn2ccnc2)cc1`, “inactive”. As for `CCN1CCN(Cc2ccc(NC(=O)c3ccc(C)c(NC(=O)c4cccc5[nH]ccc45)c3)cc2C(F)(F)F)CC1`, the entry is “inactive”; as for `CCN1CCN(Cc2ccc(NC(=O)c3ccc(C)c(NC(=O)N4CCNC4=O)c3)cc2C(F)(F)F)CC1`, “inactive”; as for `Cc1ccc(C(=O)Nc2cccc(C(F)(F)F)c2)cc1NC(=O)c1ccno1`, “inactive”.

For `CCN1CCN(Cc2ccc(NC(=O)c3ccc(C)c(NC(=O)c4ccno4)c3)cc2C(F)(F)F)CC1`, the outcome was inactive. With `Cc1ccc(C(=O)Nc2cccc(C(F)(F)F)c2)cc1Nc1ncnc2nc[nH]c12` the entry was “inactive”; with `CCN1CCN(Cc2ccc(NC(=O)c3ccc(C)c(NC(=O)c4nccn4C)c3)cc2C(F)(F)F)CC1`, “inactive”. As for `COc1cccc(CC(=O)NNC(=O)c2ccc3c(c2)OCO3)c1`, the entry is “inactive”. As for `COC(=O)c1c(O)ccc(Oc2ccccc2)c1C(=O)OC`, the entry is “inactive”. As for `CCC(=O)NC(=S)Nc1ccccc1C(F)(F)F`, the outcome was inactive. `N#CC1=C(N)N2C(=C(C#N)C1c1cccc(Br)c1)Nc1ccccc12` (stereo not drawn): the call was inactive. As for `C[C@@H](C(=O)Nc1ccc2c(c1)OCCO2)n1c(=O)[nH]c2ccccc2c1=O`, the entry is “inactive”; as for `Cc1nnc(SCC(=O)N2CCC(c3noc4ccc(F)cc34)CC2)s1`, “inactive”.

Consider `S=C1SCN(Cc2ccco2)CN1Cc1ccco1`, for which the outcome was inactive. With `O=C(CN(Cc1cccs1)C(=O)CNS(=O)(=O)c1ccccc1)NCc1ccco1` the entry was “inactive”; with `COC(=O)c1ccc2nc(-c3cccc(N)c3)cn2c1`, “inactive”; with `Cc1ccc(S(=O)(=O)N2CCN(C(=O)CSc3nnnn3C)C2)cc1`, “inactive”. As for `O=C(O)C1CC(=O)N(c2ccc(Br)cc2)C1` (stereo not drawn), the entry is “inactive”. As for `CCOc1ccc(C(=O)NC(=S)N(Cc2ccccc2)Cc2ccccc2)cc1`, the entry is “inactive”; as for `COCCn1c(C)cc(C(=O)COc2ccc(C)nc2[N+](=O)[O-])c1C`, “inactive”; as for `C=CCN(c1ccc(C(=O)Nc2ccc3c(c2)n(C)c(=O)n3C)cc1)S(C)(=O)=O`, “inactive”. Turning to `CC(C)N1CCN(c2ccc(OC[C@H]3CO[C@](Cn4cncn4)(c4ccc(Cl)cc4Cl)O3)cc2)CC1`, the molecule was classed as inactive.

On to `CC(C)Oc1ccc(C(=O)Nc2nnc(SCC(=O)N3CCOCC3)s2)cc1`, for which the molecule was classed as inactive. For the molecule `CCOc1ccc(N/C=C/C(=O)c2ccccc2)cc1`, the molecule was classed as inactive. With `Clc1cccc(CN2CCCCCC2)c1` the entry was “inactive”; with `CC(=O)c1ccc(N2CCN(c3ccnc4cc(Cl)ccc34)CC2)cc1`, “inactive”.

As to `c1ccc(C2c3[nH]c4ccccc4c3CCN2Cc2cccn2-c2ccccn2)nc1` (stereo not drawn), the outcome was inactive. Take `Cn1c(=O)c2ncn(CC(=O)O)c2n(C)c1=O`: the outcome was inactive.

Consider `Cc1cc(C)c(S(=O)(=O)Nc2nnc(CC(C)C)s2)c(C)c1`, for which the outcome was inactive. As to `CCn1c(=O)c2c(cnn2C)c2ccccc21`, the molecule was called inactive. As for `COc1cc(Cl)cc(C(c2c(C(=O)O)[nH]c3ccccc23)c2c(C(=O)O)[nH]c3ccccc23)c1O`, the molecule was classed as inactive. As for `O=C1CC(c2ccccc2)Oc2ccccc21` (stereo not drawn), the entry is “inactive”; as for `CCOC(=O)c1c(NC(=O)C2C3CCC(O3)C2C(=O)O)sc(C)c1-c1ccc(F)cc1` (stereo not drawn), “inactive”; as for `Cc1nc2sc(C(N)=O)c(N)c2c2c1CCCC2`, “inactive”. As for `O=C(NC(Cc1c[nH]c2ccccc12)C(=O)Nc1ccc(F)c([N+](=O)[O-])c1)c1cccs1` (stereo not drawn), the entry is “inactive”; as for `COCC(=O)N1CCC(Oc2ccc(C(=O)N3C[C@H]4CC[C@H]3C4)cc2)CC1`, “inactive”; as for `CC1=C(C(=O)OCc2ccc3c(c2)OCO3)C(c2ccc(Cl)cc2)NC(=O)N1` (stereo not drawn), “inactive”. With `COc1ccc(N2Cc3cccc(C(=O)NC(C)CCc4ccco4)c3C2=O)cc1` (stereo not drawn), the call was inactive. With `COc1ccc(CCNC(=O)CSC(=O)c2ccccc2)cc1OC`, the molecule was classed as inactive. As for `CCCN(CC1CC1)c1nc(C)nc(Nc2c(Cl)cc(Cl)cc2Cl)c1Cl`, the entry is “inactive”. As for `CC(C)Nc1nnc(SCC(=O)c2c(N)n(Cc3ccccc3)c(=O)n(C)c2=O)s1`, the entry is “inactive”; as for `COc1cccc(C(=O)OCn2nnc3ccccc3c2=O)c1OC`, “inactive”.

For `COc1ccc(C(=O)Nc2ccc(N3CCN(C(=O)c4ccccc4C)CC3)cc2)cc1`, the molecule was classed as inactive. With `COc1ccc2sc3c(=O)[nH]c4ccccc4c3c2c1` the entry was “inactive”; with `CCOc1ccccc1C(=O)N[C@H](C(=O)OCc1cc([N+](=O)[O-])cc2c1OCOC2)C(C)C`, “inactive”; with `Cc1ccc(S(=O)(=O)N2CCCCC2)cc1NC(=O)CNc1ccccc1N1CCCC1=O`, “inactive”.

Take `O=C(c1ccc(Cl)cc1)N1CCN(CCOc2ccccc2)CC1`: the call was inactive. As for `Cn1c(CC(=O)Nc2ccc(F)cc2)nnc1SCC(=O)Nc1nncs1`, the entry is “inactive”; as for `O=C(O)c1ccc(C=NNC(=O)c2cccc3ccccc23)cc1`, “inactive”. As for `Cc1cccc(/C=N/NC(=O)CNc2cccc3ccccc23)n1`, the entry is “inactive”; as for `O=C(/C=C/Nc1cccc(C(F)(F)F)c1)C(F)(F)F`, “inactive”.
